In PubChem BioAssay AID2685 (National Center for Advancing Translational Sciences (NCATS), 2010):
Out of some 320,000 compounds screened, about 2,100 (0.66%) were called active. Another 53% or so got no clear call; they are omitted. Calls follow the shape of the dose curve; as a rule, active = well fitted inhibition curve with a large enough effect in the signal ratio, with a control signal flat (not every such curve was filed as active); inconclusive = small, poorly fitted or top-dose-only effect, or effect the other way, or a change in a side signal; inactive = flat fitted curve, though single readings scatter; the % refers to the signal ratio. The sample as a whole holds a higher share of actives than the screen did.
Potency is read from the fitted curve at half-maximal effect.

Experiment: qHTS Assay for Lipid Storage Modulators in Drosophila S3 Cells;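 as to cell number change: cells counted by Cell Tracker Red CMTPX staining in the red channel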
Conditions: BODIPY lipid droplet fluorescence, 18-24 h, cells fed with added oleic acid; cell number change: measured here: cell count max response; series mostly up to 46.1 µM
How it was run: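 Drosophila S3 cells got compounds at several concentrations plus oleic acid (400 uM solution). Laser-scanning cytometry with 488 nm excitation read lipid droplets at 500-530 nm and cells at 575-640 nm. Percent activity was relative to 20 uM Triacsin C.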
With `N/C(=N\OC(=O)c1cccc2ccccc12)c1ccc(Br)cc1` the Potency was 10.3 µM (active) and the cell number change was 18.1%.
In the case of `Nc1cccc2c1C(=O)N(C(=O)/C=C/c1ccc(F)cc1)C2=O`, the Potency is reported as “inactive” and the cell number change is reported as -29.8%.
With `COc1ccc(C)cc1NC(=O)CSc1nc2scc(C)c2c(=O)[nH]1` the Potency was “inactive” and the cell number change was 10.8%.
With `CCn1c(SC)nc2cc(S(=O)(=O)N3CCCCC3)ccc21` the Potency was “inactive” and the cell number change was -3.03%.
For `CCOc1ccc(NC(=O)CCC(=O)NNC(=O)c2ccc(Br)o2)cc1`, the Potency was 6.51 µM (active) and the cell number change was 5.86%.
For `O=C(c1cc(-c2ccc(Cl)cc2)on1)N1CCN(c2ccc(F)cc2)CC1`, the Potency was 20.6 µM (active) and the cell number change was 8.11%.
In the case of `Cc1nn(CCC(=O)N2CCN(S(=O)(=O)c3ccccc3)CC2)c(C)c1C`, the Potency is reported as “inactive” and the cell number change is reported as 24.4%.
For `O=C(NCC1COc2ccccc2O1)c1cccc(S(=O)(=O)N2CCCCC2)c1` (centres undefined), the Potency was 2.06 µM (active) and the cell number change was -15.1%.
For `Cn1cnc(S(=O)(=O)N2CCN(c3cccc(C(F)(F)F)c3)CC2)c1`, the Potency was “inactive” and the cell number change was 3.98%.
For `Cc1ccc2cc(C(c3nnnn3C3CCCC3)N(Cc3ccccc3)Cc3ccco3)c(=O)[nH]c2c1` (centres undefined), the Potency was “inactive” and the cell number change was -7.33%.
In the case of `CC(CNC(=O)CCCn1ncn2c(cc3occc32)c1=O)c1ccccc1` (centres undefined), the Potency is reported as “inactive” and the cell number change is reported as 24%.
For `CCOc1cccc(OCCCCN2CCCCC2)c1`, the Potency was “inactive” and the cell number change was -2.06%.
With `C[C@H](NC(=O)c1nc[nH]c1C(=O)N[C@@H](Cc1ccccc1)C(=O)OC(C)(C)C)C(=O)OC(C)(C)C` the Potency was “inactive” and the cell number change was 1.8%.
With `CC(=O)OCn1nnc2ccccc2c1=O` the Potency was “inactive” and the cell number change was 12.3%.
In the case of `CCC(=O)Nc1ccc(NC(=O)c2ccccc2Cl)nc1`, the Potency is reported as “inactive” and the cell number change is reported as 7.43%.
With `c1ccc(-c2nc(-c3nccc4ccccc34)oc2-c2ccccc2)cc1` the Potency was “inactive” and the cell number change was -5.47%.
With `O=C(Nc1ccc(Cl)cc1)NN1CC(=O)N(c2cccc(C(F)(F)F)c2)CC1=O` the Potency was “inactive” and the cell number change was -8.1%.
In the case of `O=C(c1ccc(CS(=O)c2cccc(Cl)c2)o1)N1CCOCC1` (centres undefined), the Potency is reported as “inactive” and the cell number change is reported as -42.8%.
In the case of `Cc1cnc(NC(=O)CCNC(=O)c2ccccc2Cl)s1`, the Potency is reported as “inactive”.
In the case of `Cc1noc(C(=O)NCc2cccnc2)c1Cl`, the Potency is reported as “inactive” and the cell number change is reported as 3.97%.
For `CCOC(=O)Nc1ccc2c(CN3CCN(S(=O)(=O)c4ccccc4)CC3)cc(=O)oc2c1`, the Potency was “inactive” and the cell number change was 3.64%.
In the case of `O=C(NCC1CCCN(C(=O)Cc2ccccc2Cl)C1)c1ccc(F)cc1` (centres undefined), the Potency is reported as “inactive” and the cell number change is reported as 17.2%.
For `CC(=O)c1ccccc1NC(=O)COC(=O)c1c(C)nn(-c2ccccc2)c1C`, the Potency was “inactive” and the cell number change was -19.3%.
In the case of `CC(=O)c1ccccc1NC(=O)COC(=O)c1ccccc1NC(=O)c1ccccc1`, the Potency is reported as “inactive” and the cell number change is reported as -15%.
With `CN(C)S(=O)(=O)c1cccc(NC(=O)CSc2nnnn2-c2ccccc2)c1` the Potency was “inactive” and the cell number change was -3.51%.
With `Cc1cc(C(=O)OCC(=O)Nc2cccc(S(=O)(=O)N(C)C)c2)c2ccccc2n1` the Potency was “inactive” and the cell number change was -13.9%.
With `NS(=O)(=O)c1cccc(NC(=O)COC(=O)C2(c3cccc(F)c3)CCCC2)c1` the Potency was “inactive” and the cell number change was -1.45%.
For `Cc1nnnn1/C(=C\c1ccccc1)C(=O)OCC(=O)NC(C)(C)C`, the Potency was 4.11 µM (active) and the cell number change was -11.4%.
For `CN(C)S(=O)(=O)c1cccc(NC(=O)COC(=O)CNC(=O)c2ccccc2F)c1`, the Potency was “inactive”.
With `CC(C)(C)NC(=O)COC(=O)c1ccccc1Oc1ccccc1` the Potency was “inactive”.
In the case of `CC(C)(C)NC(=O)COC(=O)C1c2ccccc2Oc2ccccc21`, the Potency is reported as “inactive” and the cell number change is reported as -10.4%.
For `CC(=O)c1ccccc1NC(=O)COC(=O)/C(=C/c1ccccc1)n1nnnc1C`, the Potency was 7.31 µM (active) and the cell number change was -27.9%.
With `CN(C)S(=O)(=O)c1cccc(NC(=O)COC(=O)C2(c3ccccc3F)CCCC2)c1` the Potency was 8.2 µM (active) and the cell number change was -25.4%.
With `Cc1nnnn1/C(=C\c1ccccc1)C(=O)OCC(=O)Nc1cccc(S(=O)(=O)N(C)C)c1` the Potency was 3.66 µM (active) and the cell number change was -25%.
In the case of `COc1ccc(C2N(c3ccc4c(c3)OCCO4)C(=O)C2(F)F)cc1OC` (centres undefined), the Potency is reported as “inactive” and the cell number change is reported as -17.8%.
In the case of `Cc1c(Cl)cccc1NC(=O)NCc1ccc(F)cc1`, the Potency is reported as “inactive” and the cell number change is reported as 3.73%.
With `COc1cccc(-c2noc(C3CCCN(C(=O)c4cccc(F)c4)C3)n2)c1` (centres undefined) the Potency was “inactive” and the cell number change was -8.07%.
For `CCOc1ccc(N(CC(=O)Nc2ccc(C)c(C)c2)S(=O)(=O)c2c(C)[nH]c(=O)[nH]c2=O)cc1`, the Potency was “inactive” and the cell number change was 10.2%.
For `CCC(C)NC(=O)C(=O)NCc1ccncc1` (centres undefined), the Potency was “inactive” and the cell number change was -9.14%.
With `CCc1ccc2oc(C(=O)N3CCN(C)CC3)cc(=O)c2c1` the Potency was “inactive” and the cell number change was 14.4%.
With `O=C1/C(=C/c2cccnc2)CCC/C1=C\c1cccnc1` the Potency was 14.6 µM (active) and the cell number change was -13.8%.
For `O=C1/C(=C/c2cccnc2)Cc2ccc(Cl)cc21`, the Potency was “inactive” and the cell number change was 24.8%.
For `O=C1/C(=C/c2cccnc2)CC/C1=C\c1cccnc1`, the Potency was “inactive” and the cell number change was -4.02%.
With `CC1C/C(=C/c2cccs2)C(=O)/C(=C/c2cccs2)C1` (centres undefined) the Potency was “inactive” and the cell number change was -17.9%.
With `CC(C)/C=C1\CC/C(=C\c2cccnc2)C1=O` the Potency was “inactive” and the cell number change was -13.9%.
In the case of `CC1C/C(=C\c2cccnc2)C(=O)/C(=C/c2cccnc2)C1` (centres undefined), the Potency is reported as 5.17 µM (active) and the cell number change is reported as -29%.
In the case of `CN(C)c1cccc(C(=O)NNC(=O)NC2CCCCC2)c1`, the Potency is reported as “inactive” and the cell number change is reported as -5.42%.
For `Cc1cccc2cc(CN(CC3CCCO3)S(=O)(=O)c3ccccc3)c3nnnn3c12` (centres undefined), the Potency was “inactive” and the cell number change was 3.31%.
With `CC(CC(=O)Nc1cccc(F)c1)S(=O)(=O)c1ccc2c(c1)NC(=O)CO2` (centres undefined) the Potency was “inactive” and the cell number change was 6.92%.
With `CN(C)C(=O)C(OC(=O)c1ccc2c(c1)CCCC2)c1ccccc1` (centres undefined) the Potency was 0.58 µM (active) and the cell number change was 15.3%.
For `CCCNc1c(F)c(F)c2c(C)c3ccccc3nc2c1F`, the Potency was 14.6 µM (active) and the cell number change was 13.7%.
In the case of `CCC(C(=O)NCc1ccc(F)cc1)N(Cc1ccco1)C(=O)c1snc(C(N)=O)c1N` (centres undefined), the Potency is reported as “inactive” and the cell number change is reported as -6.14%.
In the case of `CC(Oc1cc2oc(=O)c3c(c2cc1Cl)CCC3)C(=O)NCCN1CCOCC1` (centres undefined), the Potency is reported as “inactive” and the cell number change is reported as 9.27%.
For `Cc1ccc(C)c(N2CCN(C(=O)Nc3ccc4c(c3)N(C)C(=O)CS4)CC2)c1`, the Potency was “inactive” and the cell number change was -6.47%.
With `COc1ccc(S(=O)(=O)NC(C)C(=O)Nc2ccccc2F)cc1` (centres undefined) the Potency was “inactive” and the cell number change was 4.07%.
For `Cc1c(CCOC(=O)C23CC4(C)CC(C)(CC(C)(C4)C2)C3)sc[n+]1CC(=O)c1ccccc1`, the Potency was 18.4 µM (active) and the cell number change was -53.8%.
In the case of `CCOC(=O)C(NC(=O)CC)(Nc1ccc(S(N)(=O)=O)cc1)C(F)(F)F` (centres undefined), the Potency is reported as “inactive” and the cell number change is reported as 9.23%.
For `O=C(NCCOc1ccccc1)C1CCCN1C(=O)c1cccs1` (centres undefined), the Potency was “inactive” and the cell number change was -1.16%.
With `CCN(CC)CCCN1C(=O)C(O)=C(C(=O)c2sc(C)nc2C)C1c1ccc(C)o1` (centres undefined) the Potency was “inactive” and the cell number change was 0.178%.
For `Cc1ccc(S(=O)(=O)CCc2nc3ccccc3s2)cc1`, the Potency was “inactive” and the cell number change was -0.805%.
In the case of `COc1ccc(C(=O)/C=C/Nc2ccc(S(=O)(=O)Nc3nc(C)cc(C)n3)cc2)c(OC)c1`, the Potency is reported as “inactive” and the cell number change is reported as 26.5%.
